Laboratory results as given in PubChem BioAssay AID1619 (SRMLSC, 2009).
Screen size: about 220,000 compounds; about 830 (0.38%) were called active.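 How the source made its calls: active means compound inhibiting the enzyme by more than half at any dose during confirmatory dose-response retesting; inconclusive means strong single-dose inhibitors picked by rank but not retested; inactive means the rest.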 Only a sample is shown. Measured potencies and affinities stand elsewhere.

target: Leucine aminopeptidase (Plasmodium falciparum (isolate 3D7)) (UniProt Q8IL11); assay: P. falciparum M17LAP inhibitors, primary screen, biochemical, fluorogenic H-Leu-NHMec substrate, 1536-well (AID 1619); settings: recombinant M17LAP, H-Leu-NHMec fluorogenic kinetic assay; at 30 µM; stronger effect = higher value;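 further: plate controls were full reaction with DMSO carrier for no effect and no enzyme background for full effect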
Sequence (Q8IL11 whole entry, looked up): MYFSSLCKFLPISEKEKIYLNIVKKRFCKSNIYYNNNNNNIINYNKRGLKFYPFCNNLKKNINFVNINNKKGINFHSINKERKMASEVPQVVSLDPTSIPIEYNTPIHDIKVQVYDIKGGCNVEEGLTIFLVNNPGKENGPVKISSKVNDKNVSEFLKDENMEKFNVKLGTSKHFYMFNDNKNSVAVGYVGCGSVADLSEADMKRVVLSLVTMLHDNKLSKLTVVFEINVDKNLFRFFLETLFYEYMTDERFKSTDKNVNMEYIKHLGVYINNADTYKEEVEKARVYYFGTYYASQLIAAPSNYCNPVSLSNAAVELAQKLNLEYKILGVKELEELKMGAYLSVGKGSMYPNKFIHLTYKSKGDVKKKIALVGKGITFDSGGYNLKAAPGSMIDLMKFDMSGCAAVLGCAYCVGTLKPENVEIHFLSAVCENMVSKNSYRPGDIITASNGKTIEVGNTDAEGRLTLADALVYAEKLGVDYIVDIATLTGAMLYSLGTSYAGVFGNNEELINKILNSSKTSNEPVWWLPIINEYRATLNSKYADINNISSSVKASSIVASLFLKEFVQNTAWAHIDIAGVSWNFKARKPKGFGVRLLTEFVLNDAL

inhibition, inactive:
CN(C)c1ccc(NC(=S)N2CCN(c3ncc(C(F)(F)F)cc3Cl)CC2)cc1 -0.82%
COc1ccccc1N1CCN(CC(=O)Nc2ccc(-n3cnnn3)cc2)CC1 -1.4%
O=c1cc(N2CCOCC2)[nH]c(=O)n1C1CCCCC1 8.33%
CC(C)c1nc(-c2c(N)n(C)c(=O)n(C)c2=O)sc1C(=O)C(C)(C)C -3.01%
O=C(c1cc(-c2ccc3c(c2)OCO3)on1)N1CCOCC1 -10.2%
Cc1ccc(NC(=O)Nc2ccc(F)cc2)nc1 3.7%
CCC(=O)N1CCN(c2ccc(NC(=O)c3ccc([N+](=O)[O-])o3)cc2Cl)CC1 3.55%
CCOC(=O)N1CCN(C(=O)Nc2cccc3ccccc23)CC1 23.7%
Fc1cccc(CSc2ccc3nnc(-c4cccnc4)n3n2)c1 21.3%
COc1ccccc1NC(=S)NC(=O)c1ccc(-c2ccc(Cl)cc2)o1 4.34%
O=C(NC(=S)Nc1ccccc1O)c1ccc(-c2ccc(Cl)cc2)o1 1.04%
Cc1ccc(OCC(=O)Nc2ccc(N(C)C)cc2)cc1 -2.19%
Cc1cccc(-c2n[nH]c(=S)n2-c2ccccc2)c1[N+](=O)[O-] 0.12%
COc1ccc(-n2c(C(C)n3nc(C)c([N+](=O)[O-])c3C)n[nH]c2=S)cc1 (stereo unspecified) 31.2%
Cc1ccc(NC(=S)NC(C)(C)C)c([N+](=O)[O-])c1 -4.98%
O=C(O)C1CCCCC1C(=O)NCCc1ccccc1 (stereo unspecified) 32.3%
COc1ccc(CNC(=O)C2CCNCC2)cc1 -2.52%
CC1=C(C)CC(C(=O)NCc2ccc3c(c2)OCO3)C(C(=O)O)C1 (stereo unspecified) 45.8%
O=C(O)[C@H]1CCCC[C@H]1C(=O)NCCc1ccccc1 36.3%
CCC(c1nnnn1Cc1cccs1)N1CCN(C(=O)c2ccco2)CC1 (stereo unspecified) 16.8%
COc1ccc(CC(=O)O/N=C(\N)c2ccncc2)cc1 -0.41%
COc1ccc(-n2nc(C(=O)N3CCN(Cc4ccc5c(c4)OCO5)CC3)c3ccccc3c2=O)cc1 6.93%
Cc1nc(Nc2ccc(S(=O)(=O)N3CCCCC3C)cc2)c2nnn(Cc3ccccc3)c2n1 (stereo unspecified) 9.37%
COc1ccc(NC(=O)c2ccc(NCCN3C(=O)CCC3=O)c([N+](=O)[O-])c2)cc1 4.32%
COC(=O)c1ccccc1NC(=O)CSc1nc(O)c(-c2ccccc2)c(=O)[nH]1 5.3%
CSCC[C@@H](C(=O)O)N1Cc2ccccc2C1=O 5.39%
O=C(O)C(Cc1ccccc1)N1Cc2ccccc2C1=O (stereo unspecified) -1.49%
CCN(Cc1ccccc1)C(=O)Cn1c(=O)n(CC(=O)NCc2ccco2)c(=O)c2sccc21 -1.64%
CCN(C(=O)CSc1nnc2ccccn12)c1c(N)n(Cc2ccccc2)c(=O)[nH]c1=O 12.8%
N#C/C(=C\c1ccc(Cl)cc1)c1nc2ccccc2o1 8.5%
COc1ccc(/C=C(\CC(=O)O)c2nc3ccccc3o2)cc1 48.7%
COc1ccc(/C=C/C(=O)NCCC(=O)N2CCCN(C)CC2)cc1 0.13%
Fc1ccccc1Nc1nc(-c2ccncc2)nc2ccccc12 0.48%
Cc1cc(C(=O)NC(Cc2ccccc2)C(=O)O)c(C)o1 (stereo unspecified) -7.27%
CSCCC(NC(=O)c1cc(C(C)(C)C)oc1C)C(=O)O (stereo unspecified) 20.9%
O=C(C[n+]1ccc(/C=N/O)cc1)N(Cc1ccccc1)Cc1ccccc1 4.35%
COCCNC(=O)C(C)OC(=O)c1cc2sccc2n1C (stereo unspecified) 3.75%
CC(=O)Nc1ccc(S(=O)(=O)Nc2nc3ccccc3nc2Sc2nncn2C)cc1 -11.7%
Cn1cnnc1Sc1nc2ccccc2nc1NS(=O)(=O)c1ccccc1 53.8%
Cc1[nH]n(-c2cccc3ccccc23)c(=O)c1/C=N/NC(=O)c1cccc([N+](=O)[O-])c1 11.1%
CCSc1nnc(NC(=O)C2CCCCC2)s1 1.5%
CCSc1nnc(NC(=O)NC2CCCCC2)s1 -14.6%
CCSc1nnc(NC(=O)C2CCCCC2C(=O)O)s1 (stereo unspecified) 48.8%
CCSc1nnc(NC(=O)C2CC2c2ccccc2)s1 (stereo unspecified) 15%
CCOC(=O)c1cc(NC(=O)N(CC)C2CCCCC2)c(C)nc1C 1.12%
Cc1ccc(NC(=O)CSc2nc3c(c(=O)[nH]2)CN(Cc2ccc(F)cc2)CC3)cc1C -0.17%
Cc1cc(C)cc(NC(=O)CSc2nc3c(c(=O)[nH]2)CN(Cc2ccc(F)cc2)CC3)c1 13.5%
CSc1nc(=O)n(-c2ccccc2)c(C)c1C(C)=O 2.84%
COc1cccc(NC(=S)N(CCCN2CCCC(C)C2)Cc2cccs2)c1 (stereo unspecified) -0.27%
CCOC(=O)c1c(-c2ccccc2)oc2ccc(O)c(CN(C)C)c12 -6.67%
CCOC(=O)Nc1c2ccccc2nc2ccccc12 -87.5%
COc1ccc(CCNC(=O)C2CC(=O)N(CCc3ccc(C)cc3)C2)cc1OC (stereo unspecified) 5.63%
CCCn1c(SCC(=O)NC2CCCc3ccccc32)n[nH]c1=O (stereo unspecified) -0.96%
C=CCn1c(N)c(C(=O)N2CCN(C)CC2)sc1=S 14%
O=C(O)c1ccc(S(=O)(=O)Nc2ccc(O)c(Sc3nc4ccccc4s3)c2)cc1 40.7%
O=C(O)c1cccc(S(=O)(=O)Nc2ccc(O)c(Sc3nc4ccccc4s3)c2)c1 42.9%
CCOc1ccc(Nc2nc3ccccc3c(=O)s2)cc1 4.25%
COc1cccc(Nc2ccc(Nc3cccc(OC)c3)nn2)c1 -1.13%
COc1cccc(Nc2nc3ccc(OC)cc3s2)c1 14.2%
CCOc1ccc(NC(=O)Nc2nnc(CC)s2)cc1 9.94%
O=C(CSc1ccc(Cl)cc1)N1CCC(c2nc3ccccc3s2)CC1 1%
